BAZ2B inh: BAZ2B (human) inhibition | Q9UIF8 | AlphaScreen BAZ2B-H3K14Ac peptide displacement | Potency, µM (series often up to 114 µM), actives largely listed as inhibitors | hit rate 4.4% among 360,000; note: nearly all actives have a fitted effect of over 60% in size
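AlphaScreen displacement of biotin-H3(5-23)K14Ac peptide (50 nM final) from BAZ2B (50 nM final) in PBS pH 7.4, 0.01% Tween-20; complex preformed 30 min RT, then compounds (top 110 uM) 30 min RT, beads 20 min dark.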
HP1b binding inh: inhibitors of HP1-beta chromodomain binding to methylated histone tails; AlphaScreen HP1-beta / biotin-H3K9me3 peptide binding; Potency, µM (titrated, usually from 114 µM), hits mostly inhibitors; hit rate 0.56% among 390,000; AID 540317; note: nearly all actives have a fitted effect of over 70% in size
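AlphaScreen: HP1-beta (50 nM) preformed 30 min with biotin-H3(1-18)K9me3 peptide (50 nM) in PBS pH 7.4, 0.01% Tween-20. Compound added for 30 min at RT, then streptavidin donor/nickel chelate acceptor beads (10 ug/mL) for 30 min.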
JMJD2A Tudor inh: inhibitors of human JMJD2A Tudor domain. O75164. AlphaScreen JMJD2A-Tudor / H3K4me3 peptide binding. Potency, µM (titrated, usually from 114 µM), most hits filed as inhibitors. hit rate 4.4% among 390,000. AID 504339; note: nearly all actives have a fitted effect of over 50% in size
Target sequence (O75164 whole entry, looked up, the tested form may be a part): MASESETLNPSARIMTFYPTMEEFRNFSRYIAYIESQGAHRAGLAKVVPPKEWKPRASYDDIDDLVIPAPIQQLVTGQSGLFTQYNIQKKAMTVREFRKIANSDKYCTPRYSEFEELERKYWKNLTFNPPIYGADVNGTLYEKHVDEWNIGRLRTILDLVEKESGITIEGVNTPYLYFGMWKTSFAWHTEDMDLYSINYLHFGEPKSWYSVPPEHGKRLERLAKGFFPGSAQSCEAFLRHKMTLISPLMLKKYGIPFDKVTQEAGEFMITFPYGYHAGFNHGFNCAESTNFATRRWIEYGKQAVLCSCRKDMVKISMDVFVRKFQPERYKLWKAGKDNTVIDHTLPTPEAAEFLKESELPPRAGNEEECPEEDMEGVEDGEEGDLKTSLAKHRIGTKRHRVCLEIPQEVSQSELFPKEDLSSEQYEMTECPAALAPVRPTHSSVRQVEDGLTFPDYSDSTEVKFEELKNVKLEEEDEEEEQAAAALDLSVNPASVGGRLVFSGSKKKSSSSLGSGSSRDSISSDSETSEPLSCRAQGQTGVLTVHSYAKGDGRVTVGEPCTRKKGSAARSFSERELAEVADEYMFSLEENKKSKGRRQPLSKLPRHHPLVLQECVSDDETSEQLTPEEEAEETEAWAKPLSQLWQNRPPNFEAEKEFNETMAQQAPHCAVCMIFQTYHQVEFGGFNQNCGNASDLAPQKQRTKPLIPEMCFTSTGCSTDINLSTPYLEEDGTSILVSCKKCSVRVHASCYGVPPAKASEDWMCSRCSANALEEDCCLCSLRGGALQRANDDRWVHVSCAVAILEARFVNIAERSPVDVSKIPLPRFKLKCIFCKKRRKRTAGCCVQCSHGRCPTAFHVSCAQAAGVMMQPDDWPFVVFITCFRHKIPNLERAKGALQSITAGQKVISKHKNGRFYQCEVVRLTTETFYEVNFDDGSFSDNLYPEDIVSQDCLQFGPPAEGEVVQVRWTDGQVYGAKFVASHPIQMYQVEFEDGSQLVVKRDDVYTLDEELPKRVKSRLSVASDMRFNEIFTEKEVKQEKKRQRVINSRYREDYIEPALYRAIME
G9a block: blocks human histone lysine methyltransferase G9a. Q96KQ7. G9a H3K9 monomethylation, AlphaScreen, 2 h. Potency, µM (highest dose often 102 µM), most hits filed as inhibitors. hit rate 8.8% among 350,000. AID 504332; note: nearly all actives have a fitted effect of over 75% in size
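G9a (20 nM) preincubated 15 min RT with compounds, then 500 nM biotinylated H3K9 peptide and 20 uM SAM added; 2 h RT reaction. Monomethyl-H3K9 product detected by AlphaScreen with anti-H3K9me1 antibody, streptavidin donor and anti-rabbit IgG acceptor beads.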
Sfp inh: blocks B. subtilis Sfp PPTase activity; Q9F4F7; Biochemical Sfp PPTase activity, qHTS; Potency, µM, hits mostly inhibitors; hit rate 3.5% among 310,000;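 note: the enzyme is Sfp with the accession as filed and its product quenches rhodamine fluorescence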
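Step 1, compound plus 15 nM Sfp-PPTase, 15 min, room temperature. Step 2, add rhodamine-CoA (5 uM) and BHQ-2-YbbR (12.5 uM). Step 3, read 525/598 nm fluorescence at 0 and 30 min.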
Numbers stand for hits; i = inactive; ? = inconclusive; nt = no result given; [ ] = remark or other dose. Shown are actives, neighbours in structure and some others; about 12% of the full set was active somewhere. Calls come from the whole dose curve; as a rule, active = well fitted curve in the direction sought with a large enough effect; inconclusive = small, poorly fitted or top-dose-only effect, or another doubt; inactive = no such curve, though single readings can be large; an effect the other way counts as inactive or inconclusive.

SMILES	BAZ2B inh	HP1b binding inh	JMJD2A Tudor inh	G9a block	Sfp inh
COc1ccc(C2/C(=C(/O)c3cnn(-c4ccccc4)c3C)C(=O)C(=O)N2CCN(C)C)cc1OC (stereo not given)	nt	i	18µM	nt	nt
O=C1N=c2ccccc2=C1c1sc(Nc2cccc(O)c2)nc1O	56µM	i	?	?	i
Cc1c(O)nc2ccccn2c1=O	i	i	i	nt	i
COc1cccc(NC(=O)CCc2nc3c(C)nn(-c4ccc(C)cc4)c3n(C)c2=O)c1	i	i	i	i	nt
CCn1c(SCC(=O)c2ccc3c(c2)Cc2ccccc2-3)nnc1-c1ccc(N)cc1	i	i	i	i[0.501 µM]	79µM
CCN1C(=O)/C(=C2/C=Cc3cc(C)ccc3N2CC)N(C)C1=S	40µM	?	16µM	11µM	?
O=C(CN1C(=O)NC(Cc2c[nH]c3ccccc23)C1=O)Nc1cccc(S(=O)(=O)N2CCCCCC2)c1 (stereo not given)	?	i	?	?	i
O=C(/C=C/c1ccc([N+](=O)[O-])cc1)N1CCN(S(=O)(=O)c2ccccc2)CC1	i	i	i	i[2.33 µM]	nt
CCOc1cc(/C=C2/C(=O)ON=C2C)ccc1O	i	i	i	50µM	i
CCn1cc(S(=O)(=O)NCCc2ccccc2OC)cn1	i	i	i	i	i
CC1CCN(C(=O)c2ccc(NS(=O)(=O)c3cccs3)cc2)CC1	i	i	i	i	i
O=C(NNc1ccc(Cl)cc1)c1sccc1Cl	?	i	?	nt	i
COc1ccc(CN(C(=O)c2ccc(OCC(C)C)cc2)C2CCS(=O)(=O)C2)cc1 (stereo not given)	?	i	i	i	nt
O=C(NNC(=O)c1cc(-c2ccco2)nc2ccccc12)c1ccccc1	i	i	i	nt	20µM
Cc1cccc(N2CCN(C(=O)Cn3c(-c4cccs4)cc4ccccc43)CC2)c1C	i	i	i	i	nt
O=C(O)c1ccccc1NS(=O)(=O)c1ccc(NN=Cc2cccc(Cl)c2)c([N+](=O)[O-])c1	nt	79µM	18µM	nt	nt
C#CCN1C(=O)C(O)(CC(=O)/C=C/c2ccco2)c2ccccc21 (stereo not given)	?	i	i	50µM	35µM
COc1cc2c(cc1OC)CN(C(=O)c1cc(S(=O)(=O)N3CCOCC3)ccc1Cl)CC2	i	i	?	50µM	i
COc1ccc(/C=C/C(=O)O)cc1S(=O)(=O)NC1CCS(=O)(=O)C1 (stereo not given)	i	i	i	?	i
Cc1ccc(C2c3c(oc4ccc(Cl)cc4c3=O)C(=O)N2CCCN2CCOCC2)o1 (stereo not given)	i	nt	nt	?	i
Cc1ccc2nc(N3C(=O)C(O)=C(C(=O)c4ccco4)C3c3cccs3)sc2c1 (stereo not given)	45µM	i	18µM	25µM	?
Cc1nc(-n2nc(C)c(CCC(C)C)c2C)sc1C(=O)Nc1cccc(Cl)c1C	?	i	i	14µM	nt
Cc1nnc(SCC2=C(C(=O)O)N3C(=O)C(NC(=O)Cn4nc(C(F)F)c(Cl)c4C)C3SC2)s1 (stereo not given)	?	i	?	?	i
N#Cc1c(/N=C/c2cccs2)sc2c1CCCCC2	8.91µM	?	39.8µM	14.1µM	i
Cc1ncc(CO)c(CNc2ccc(Oc3ccccc3)cc2)c1O	?	?	?	70.8µM	i
SMILES	BAZ2B inh	HP1b binding inh	JMJD2A Tudor inh	G9a block	Sfp inh
COc1ccc2[nH]c(C)c(CCN(Cc3cccs3)C(=S)Nc3ccc(F)cc3)c2c1	?	?	?	?	i
CC(C)C(CCNCc1ccccn1)c1ccc(Cl)cc1 (stereo not given)	50µM	i	20µM	?	i
COc1ccc(-c2cc(C3CCN(C(=O)OC(C)(C)C)CC3)[nH]n2)cc1	i	i	?	i	i
O=c1[nH]c(-c2ccccc2)c(-c2ccccc2)nc1[N+](=O)[O-]	i	i	i	50µM	i
Cc1cc(C)nc(NNC2=CC(=[N+]3CCCCC3)CC(C)(C)C2)n1	i	?	i	?	i
Brc1cc2c(cc1-c1nc3ccccc3s1)OCO2	i	i	i	40µM	i
Cc1nc2ccccc2c(=O)n1/N=C/c1ccccc1F	i	i	i	i	i
Cc1ccc(C)c(Cn2c3ccccc3c3cnn(CC(=O)NCCCN4CCCCC4)c(=O)c32)c1	i	i	?	nt	i
O=C(N/C(=C\c1ccco1)C(=O)N1CCCC1)c1cccs1	i	i	i	?	?
CCCN1C(=O)/C(=c2\sc3nc(=O)c(Cc4ccc(C)cc4)nn3c2=O)c2ccccc21	?	?	?	nt	20µM
C=Cc1ccc(Cn2c(C(=O)O)c(CNCCc3ccco3)c3ccc(C)cc32)cc1	45µM	i	?	?	nt
COc1ccccc1OC(C)C(=O)O (stereo not given)	i	i	?	i[12.7 µM]	i
CN1CCN(C(=S)c2ccc(-c3cccc(Cl)c3Cl)o2)CC1	?	44.7µM	28.2µM	39.8µM	i
CCc1ccc(OCC(=O)Nc2c(C(=O)c3ccc(Br)cc3)oc3ccccc23)cc1	i	i	i	i	nt
Cc1ccccc1NC(=O)CCNS(=O)(=O)c1ccc2c(c1)CCC(=O)N2	i	i	i	i	i
COc1cccc(NC(=O)C2CCN(Cc3cnn(-c4ccccc4)c3-n3cccc3)CC2)c1	i	i	?	?	i
O=C(Nc1ccncc1)c1ccc(Cl)c(S(=O)(=O)N2CCCCC2)c1	i	i	i	i[0.501 µM]	nt
COc1ccc(-c2cc(=Nc3ccc(C(=O)O)cc3)c3cc(C)ccc3o2)cc1	nt	i	?	?	i
O=C(CCn1c(=O)oc2ccccc21)N1CCCCCC1	i	i	i	i	i
CN(C(=O)COC(=O)CSc1cc(Cl)ccc1Cl)c1c(N)n(Cc2ccccc2)c(=O)[nH]c1=O	i	i	i	7.08µM	nt
CCC(O)C1CCN(Cc2cn(Cc3ccccc3)nc2-c2cc3ccccc3o2)CC1 (stereo not given)	i	i	i	i	i
COc1ccc(C(=O)Nc2ccc(S(=O)(=O)NCc3ccco3)cc2)cc1OC	i	i	?	39.8µM	i
Cc1cc(C)nc(NC(=O)CSc2nn(-c3ccccc3)c(=S)s2)n1	79µM	i	?	?	i
Cc1ccc(NC(=S)Nc2cccc3cnccc23)c(C)c1	i	i	i	50µM	50µM
COc1cc2c(cc1OC)CN(C(=O)CSc1ccc(F)cc1)CC2	i	i	i	i[12.7 µM]	nt
SMILES	BAZ2B inh	HP1b binding inh	JMJD2A Tudor inh	G9a block	Sfp inh
CCOC(=O)c1c(NC(=O)C(C)Sc2cccc[n+]2[O-])sc2c1CCN(Cc1ccccc1)C2 (stereo not given)	i	i	?	8.91µM	i
Cc1nc2c3cc(F)ccc3n(Cc3ccccc3F)c2s1	50µM	i	i	i	18µM
COc1cc(/C=N/Nc2ccccc2)ccc1O	i	i	i	14µM	i
CC1CN2C(c3ccc(Cl)cc3)=CSC2=N1 (stereo not given)	i	i	i	44.7µM	i
O=C(CC1N=C2c3ccccc3N=C(SCC(=O)Nc3ccccc3F)N2C1=O)NCc1cccs1 (stereo not given)	?	i	i	14.1µM	nt
C=CCc1cccc2cc(NC(C)=O)c(=O)oc12	i	i	i[11.4 µM]	i	i
CN(CCN(C)C(C)(C)C)C(=O)C(c1ccccc1)c1ccccc1	?	?	20µM	?	i
CCn1c(SCC(=O)NNC(=S)Nc2ccc(C)cc2)nnc1-c1ccc(Cl)cc1	i	i	i	10µM	i

Screening results from PubChem.
